Assay outcomes (PubChem BioAssay)
Rows were chosen to be rich in hits. Some 10% of all compounds tested hit in one or more screens of this group.
SW480 rereplic: inducers of DNA re-replication in SW480 colon cancer cells | AID 624297 | SW480 DNA re-replication, Hoechst DNA content imaging, 48 h | Potency, µM (doses to about 46.1 µM), inactives show at the top dose re-replication activation, usual class: activators | 340,000 tested, 1.8% active; also: % of control where 0% means no effect; nearly all actives have a fitted effect of over 55% in size
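Hoechst fluorescence of nuclei (405 nm excitation, 500-530 nm emission) measured by plate-scanning imager after 48 hr compound exposure at 37 C; re-replication scored as increased number of nuclei with elevated intensity.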
Gal4-VP16 FLuc: counter-screen for ROR gamma inhibitors: Gal4-VP16 reporter. Drosophila S2 Gal4-VP16 UAS-luciferase, luminescence, 20 h. Potency, µM (doses to about 53.6 µM), inactives show top-dose activity, negative = inhibition, actives largely listed as inhibitors. 310,000 tested, 3.5% active. AID 2546;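 also: Gal4-VP16 expression switched on by copper sulfate through the metallothionein promoter; % is scaled to controls: 0 for no effect and ±100 for the full control effect; nearly all actives have a fitted effect of over 50% in size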
KB-3-1 cytotox: kills parental KB-3-1 adenocarcinoma cells. 400,000 tested, 1.4% active. Potency, µM (top dose mostly 46.1 µM), most hits filed as cytotoxic. KB-3-1 viability, CellTiter-Glo ATP luminescence, 72 h. AID 1347075; also: % is scaled to controls: 0 for no effect and ±100 for the full control effect; nearly all actives have a fitted effect of over 60% in size
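72 h, 37 °C compound treatment of KB-3-1 parental cells; CellTiter-Glo added, 10 min, luminescence read. Data corrected against DMSO-only plates and normalized before curve fitting.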
MCF10A rereplic: DNA re-replication induction in MCF 10a cells. MCF 10A DNA re-replication, Hoechst nuclear intensity, 48 h. Potency, µM (highest dose often 46.1 µM), for inactives: at the highest dose activity, positive = re-replication, usual class: activators. 350,000 tested, 2.9% active. AID 624296; also: % of control where 0% means no effect; nearly all actives have a fitted effect of over 50% in size
KB-V1 cytotox: kills drug-selected multidrug resistant KB-V1 cells; KB-V1 MDR cells viability, CellTiter-Glo, 72 h; Potency, µM (titrated, usually from 46.1 µM), hits mostly cytotoxic; 400,000 tested, 3.4% active; AID 1347076; also: % is scaled to controls: 0 for no effect and ±100 for the full control effect; nearly all actives have a fitted effect of over 60% in size
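In this primary screen, KB-V1 cells overexpressing P-gp are incubated with library compounds (lowest to highest concentration) for 72 h at 37 degrees C before a luminescent ATP viability read.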
RORg inh: inhibitors of mouse ROR gamma transcriptional activity; Potency, µM (doses to about 53.6 µM), without a hit: at the highest dose activity change, negative = inhibition, actives largely listed as inhibitors; 310,000 tested, 5.4% active; Drosophila S2 Gal4-RORgamma UAS-luciferase reporter, 20 h; P51450; also: % is scaled to controls: 0 for no effect and ±100 for the full control effect; nearly all actives have a fitted effect of over 60% in size
Target sequence (P51450 whole entry, looked up, the tested form may be a part): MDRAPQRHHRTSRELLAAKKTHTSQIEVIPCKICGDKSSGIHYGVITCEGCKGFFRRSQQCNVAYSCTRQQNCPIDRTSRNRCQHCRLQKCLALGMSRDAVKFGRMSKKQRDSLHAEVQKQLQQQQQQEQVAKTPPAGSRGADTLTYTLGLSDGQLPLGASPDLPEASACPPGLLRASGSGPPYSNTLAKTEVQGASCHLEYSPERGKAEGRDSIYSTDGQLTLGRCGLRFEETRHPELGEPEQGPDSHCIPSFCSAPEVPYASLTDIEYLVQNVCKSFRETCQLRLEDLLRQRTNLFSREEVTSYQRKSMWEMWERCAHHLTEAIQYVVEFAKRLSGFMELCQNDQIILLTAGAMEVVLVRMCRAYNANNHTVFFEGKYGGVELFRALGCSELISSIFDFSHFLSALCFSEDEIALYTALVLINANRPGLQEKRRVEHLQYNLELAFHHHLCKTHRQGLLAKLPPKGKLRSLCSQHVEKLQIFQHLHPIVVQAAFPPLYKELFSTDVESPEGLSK
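Stably transfected Drosophila Schneider cells are the test system, with ROR gamma fused to Gal4 and luciferase under UAS control; luminescence is read after 20 hr of 700 uM copper sulfate induction at ambient temperature.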
Starred values were filed as active, the others as inactive; i = inactive; ? = inconclusive; . = no result given; ! = not active in a repeat. Calls follow the shape of the dose curve; as a rule, active = well fitted curve in the direction sought with a large enough effect; inconclusive = small, poorly fitted or top-dose-only effect, or another doubt; inactive = no such curve, though single readings can be large; an effect the other way counts as inactive or inconclusive. Potency is read from the fitted curve at half-maximal effect.

SMILES	SW480 rereplic	Gal4-VP16 FLuc	KB-3-1 cytotox	MCF10A rereplic	KB-V1 cytotox	RORg inh
O=C(Nc1ccccc1)N1CCCC2(CCN(C(=O)c3cccc(F)c3)CC2)C1	.	-4.6%	.	.	.	-6.3%
COc1ccc(OC)c(C(=O)CSc2nnc(C3CC3)n2C2CC2)c1	.	.	16.4µM*	.	i	.
O=C(Nc1ccccc1)Nc1nnc(CSCc2ccccc2Cl)s1	.	?	i	14.6µM*	?	?
CCc1cccc(C)c1NC(=S)N(CCOC)C(C)c1ccco1 (centres undefined)	-15.2%	-0.3%	i	-11.9%	i	10µM*
Cc1cccc(C(=O)NC(=O)Nc2ccc(-n3nc(C(F)(F)F)cc3C(F)(F)F)cc2)c1	.	.	i	.	i	.
c1ccc(CN2CC[C@@H](Nc3nccn4ccnc34)C2)cc1	.	.	i	.	i	.
CCCCn1c(/N=C/c2ccccc2NS(=O)(=O)c2ccc(C)cc2)nc2ccccc21	-1.2%	?	i	?	?	-33.0%
C(=Nc1ccc(/C=C/c2ccnc3ccccc23)cc1)c1ccc2c(c1)OCO2	.	.	i	.	i	.
CC(C)(C)c1ccc(-c2cn(-c3ccc(Br)cc3)c3[n+]2CCCS3)cc1	0.8%	7.94µM*	?	?	i	7.08µM*
O=C(Cc1ccc(Br)cc1)Nc1nc2ccccc2[nH]1	5.8%	-28.3%	i	8.6%	i	?
CCN(CC)S(=O)(=O)c1cccc(-c2n[nH]c(=S)n2/N=C/c2ccc(OC(F)F)cc2)c1	-3.0%	12.6µM*	i	-0.1%	?	-37.0%
COc1cc(C=C2C(=O)c3ccccc3C2=O)cc(OC)c1OC	0.6%	9.5%	i	-0.4%	i	9.0%
COc1cccc(NC(=S)N2CCN(C(c3ccccc3)c3ccccc3)CC2)c1	-2.1%	8.91µM*	i	-0.7%	i	4.47µM*
CC(=O)NC(C)c1cc(Cl)c2ccccc2c1O (centres undefined)	-3.9%	.	i	16.4%	i	.
COc1cc(C)ccc1OCc1cc(C(=O)N2CCC(c3ccc(F)cc3)C2)no1 (centres undefined)	-5.1%	1.6%	i	2.2%	i	29.1%
O=C(Nc1ccc2c(c1)OCO2)C(=O)c1c[nH]c2ccccc12	1.8%	-1.5%	6.51µM*	16.0%	i	-17.3%
COc1ccc(NC(=O)c2c3c(nc4ccccc24)CCC3)cc1	2.5%	-4.4%	i	0.3%	i	-9.4%
CCOc1ccc(-c2cc3c(=O)n(CC(=O)Nc4c(C)cccc4C)ccn3n2)cc1	.	.	i	.	i	.
O=S1(=O)N=C(Oc2ccc(-c3ccccc3)cc2)c2ccccc21	.	.	i	.	i	.
COc1cc(C2CC(=O)Oc3cc(C)c(Cl)cc32)cc(OC)c1OC (centres undefined)	.	3.0%	.	.	.	?
COC(=O)CSc1nc2sc3c(c2c(=O)n1-c1ccc(C)cc1)CC(C(C)C)OC3 (centres undefined)	.	.	i	.	i	.
Cc1ccc(N=C2NC(=O)/C(=C\c3ccsc3)S2)c(C)c1	2.9%	?	i	18.4µM*	18.4µM*	?
COCCNC(=O)C1(C)CCCN(C(=O)c2ccc(F)c(Cl)c2)C1 (centres undefined)	.	.	i	.	i	.
O=C(COC(=O)c1ccccc1OCCOc1ccccc1)Nc1ccc(Br)cc1	.	.	?	.	i	.
Cc1c(/C=N/O)sc2ccccc12	-3.7%	7.4%	?	-1.0%	20.6µM*	4.9%
SMILES	SW480 rereplic	Gal4-VP16 FLuc	KB-3-1 cytotox	MCF10A rereplic	KB-V1 cytotox	RORg inh
COc1ccc(-c2nnc(SCc3nnc(-c4ccc(Cl)cc4)o3)n2-c2ccccc2)cc1	?	?	?	?	3.66µM*	42.8%
Cc1cccc(NC(=O)CSc2nc3ccccc3c3nc(CCc4c(C)n[nH]c4C)nn23)c1	?	-6.4%	?	7.31µM*	23.1µM*!	24.9%
O=C(CSc1nncs1)Nc1ccc(N2CCCCC2)cc1	-5.3%	.	?	-1.1%	16.4µM*	.
CCN(CCCNC(=O)c1cc2cc3cc(C)ccc3nc2s1)c1cccc(C)c1	.	.	i	.	i	.
Cc1nc(C(=O)Nc2ccccc2Cl)cc2c1[nH]c1ccccc12	?	-11.4%	7.31µM*	-1.4%	2.91µM*	?
O=C1NC[C@@H](CCCCN2C[C@H](Cc3ccc(O)cc3)N(Cc3ccccc3)C(=O)C2=O)N(CCC2CCCCC2)C1=O	.	.	i	.	?	.
